Source: the supplement of paper PMC8728848
Shown is part of a subset that was picked to be rich in the strongest signals.

Key:
Assay in all cases: glycan array binding signal (z-score within array); higher = stronger binding
Conditions in all cases: glycan notation: IUPAC condensed, linker removed
[1] = molecular target: Fuc(a1-2)Gal6S(b1-3)GlcNAc
Outline: (§1)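 Glycan array data came from 3228 arrays in the Consortium for Functional Glycomics database, and only arrays with an available protein sequence were kept. Glycan names were put into IUPAC-condensed notation, and columns mapping to the same glycan were averaged. The binding signal is a within-array Z-score, averaged across arrays of one protein sequence run at different concentrations or buffers and across linkers. A negative Z-score can be read as non-binding.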

[2] = molecular target: Fuc(a1-2)[Gal(a1-3)]Gal(b1-3)GlcNAc(b1-2)Man(a1-3)[Fuc(a1-2)[Gal(a1-3)]Gal(b1-3)GlcNAc(b1-2)Man(a1-6)]Man(b1-4)GlcNAc(b1-4)[Fuc(a1-6)]GlcNAc
Outline: as §1

[3] = molecular target: Fuc(a1-2)[Gal(a1-3)]Gal(b1-3)GlcNAc(b1-3)GalNAc
Outline: as §1

[4] = molecular target: Fuc(a1-2)[Gal(a1-3)]Gal(b1-4)GlcNAc(b1-2)Man(a1-3)[Fuc(a1-2)[Gal(a1-3)]Gal(b1-4)GlcNAc(b1-2)Man(a1-6)]Man(b1-4)GlcNAc(b1-4)GlcNAc
Outline: as §1

[5] = molecular target: Fuc(a1-2)[Gal(a1-3)]Gal(b1-4)GlcNAc(b1-2)Man(a1-3)[Fuc(a1-2)[Gal(a1-3)]Gal(b1-4)GlcNAc(b1-2)Man(a1-6)]Man(b1-4)GlcNAc(b1-4)[Fuc(a1-6)]GlcNAc
Outline: as §1

[6] = molecular target: Fuc(a1-2)[Gal(a1-3)]Gal(b1-4)[Fuc(a1-3)]GlcNAc(b1-3)GalNAc
Outline: as §1

[7] = molecular target: Fuc(a1-2)[GalNAc(a1-3)]Gal(b1-3)GlcNAc(b1-2)Man(a1-3)[Fuc(a1-2)[GalNAc(a1-3)]Gal(b1-3)GlcNAc(b1-2)Man(a1-6)]Man(b1-4)GlcNAc(b1-4)GlcNAc
Outline: as §1

Fuc(a1-3)GlcNAc = molecular target: Fuc(a1-3)GlcNAc
Outline: as §1

[8] = molecular target: Fuc(a1-3)[Gal3S(b1-4)]GlcNAc
Outline: as §1

[9] = molecular target: Gal(a1-3)Gal(b1-3)GlcNAc(b1-6)GalNAc
Outline: as §1

[10] = molecular target: Gal(a1-4)Gal(b1-4)GlcNAc(b1-2)Man(a1-3)[Gal(a1-4)Gal(b1-4)GlcNAc(b1-2)Man(a1-6)]Man(b1-4)GlcNAc(b1-4)GlcNAc
Outline: as §1

Gal(b1-3)GalNAc(b1-3)Gal = molecular target: Gal(b1-3)GalNAc(b1-3)Gal
Outline: as §1

[11] = molecular target: Gal(b1-3)GlcNAc(b1-3)Gal(b1-4)GlcNAc(b1-2)Man(a1-3)[Gal(b1-3)GlcNAc(b1-3)Gal(b1-4)GlcNAc(b1-2)Man(a1-6)]Man(b1-4)GlcNAc(b1-4)GlcNAc
Outline: as §1

[12] = molecular target: Gal(b1-4)GlcNAc(a1-6)Gal(b1-4)GlcNAc
Outline: as §1

[13] = molecular target: Gal(b1-4)GlcNAc(b1-2)Man(a1-3)[Gal(b1-4)GlcNAc(b1-2)][GlcNAc(b1-4)]Man(b1-4)GlcNAc(b1-4)GlcNAc
Outline: as §1

[14] = molecular target: Gal(b1-4)GlcNAc(b1-2)Man(a1-3)[Man(a1-6)]Man(b1-4)GlcNAc(b1-4)GlcNAc
Outline: as §1

[15] = molecular target: Gal(b1-4)GlcNAc(b1-2)[Gal(b1-4)GlcNAc(b1-6)]Man(a1-6)[GlcNAc(b1-4)][Gal(b1-4)GlcNAc(b1-2)Man(a1-3)]Man(b1-4)GlcNAc(b1-4)GlcNAc
Outline: as §1

[16] = molecular target: Gal(b1-4)GlcNAc(b1-3)Gal(b1-4)GlcNAc(b1-2)Man(a1-3)[Gal(b1-4)GlcNAc(b1-3)Gal(b1-4)GlcNAc(b1-2)Man(a1-6)]Man(b1-4)GlcNAc(b1-4)[Fuc(a1-6)]GlcNAc
Outline: as §1

[17] = molecular target: Gal(b1-4)GlcNAc(b1-3)Gal(b1-4)GlcNAc(b1-3)Gal(b1-4)GlcNAc(b1-2)[Gal(b1-4)GlcNAc(b1-3)Gal(b1-4)GlcNAc(b1-3)Gal(b1-4)GlcNAc(b1-6)]Man(a1-6)[Gal(b1-4)GlcNAc(b1-3)Gal(b1-4)GlcNAc(b1-3)Gal(b1-4)GlcNAc(b1-2)Man(a1-3)]Man(b1-4)GlcNAc(b1-4)[Fuc(a1-6)]GlcNAc
Outline: as §1

[18] = molecular target: Gal(b1-4)GlcNAc(b1-3)Gal(b1-4)GlcNAc(b1-3)Gal(b1-4)GlcNAc(b1-3)Gal(b1-4)GlcNAc(b1-2)Man(a1-3)[Gal(b1-4)GlcNAc(b1-3)Gal(b1-4)GlcNAc(b1-3)Gal(b1-4)GlcNAc(b1-3)Gal(b1-4)GlcNAc(b1-2)Man(a1-6)]Man(b1-4)GlcNAc(b1-4)[Fuc(a1-6)]GlcNAc
Outline: as §1

[19] = molecular target: Gal3S(b1-3)[Fuc(a1-4)]GlcNAc
Outline: as §1

Gal6S(b1-3)GlcNAc6S = molecular target: Gal6S(b1-3)GlcNAc6S
Outline: as §1

[20] = molecular target: GlcNAc(b1-2)Man(a1-3)[GlcNAc(b1-2)Man(a1-6)]Man(b1-4)GlcNAc(b1-4)GlcNAc
Outline: as §1

[21] = molecular target: GlcNAc(b1-2)[GlcNAc(b1-4)]Man(a1-3)[GlcNAc(b1-4)][GlcNAc(b1-2)[GlcNAc(b1-6)]Man(a1-6)]Man(b1-4)GlcNAc(b1-4)GlcNAc
Outline: as §1

GlcNAc(b1-3)Gal = molecular target: GlcNAc(b1-3)Gal
Outline: as §1

[22] = molecular target: GlcNAc(b1-3)Gal(b1-4)GlcNAc(b1-2)Man(a1-3)[GlcNAc(b1-3)Gal(b1-4)GlcNAc(b1-2)Man(a1-6)]Man(b1-4)GlcNAc(b1-4)GlcNAc
Outline: as §1

[23] = molecular target: GlcNAc(b1-3)Gal(b1-4)GlcNAc(b1-2)Man(a1-3)[GlcNAc(b1-3)Gal(b1-4)GlcNAc(b1-2)Man(a1-6)]Man(b1-4)GlcNAc(b1-4)[Fuc(a1-6)]GlcNAc
Outline: as §1

[24] = molecular target: GlcNAc(b1-3)Gal(b1-4)GlcNAc(b1-3)Gal(b1-4)GlcNAc(b1-2)Man(a1-3)[GlcNAc(b1-3)Gal(b1-4)GlcNAc(b1-3)Gal(b1-4)GlcNAc(b1-2)Man(a1-6)]Man(b1-4)GlcNAc(b1-4)GlcNAc
Outline: as §1

B1: PpFlo2 (Pichia pastoris) (protein)
chain: MGSSHHHHHHSSGLVPRGSHMDDSGNGDNSDTAYGCDITTNAVDGFDATIYQYNANDLRLIRDPTFMSTGYLGRNVLNKISGVTVPGFNIWNPSSRTATVYGVKNVNYYNMVLELKGYFKADVSGDYKLTLSHIDDSSMLFFGKETAFKCCDAGSIPLNEAPTDYSLFTIKPSNQVNSEVISATQYLEAGKYYPVRIVFVNALERARFDFKLTIPSGAVLDDFQNYIYQFGDLDENSCHE
With B1 the “glycan array binding signal (z-score)” value [1] was -0.272, the “glycan array binding signal (z-score)” value [2] was -0.293 and the “glycan array binding signal (z-score)” value [3] was -0.288. The “glycan array binding signal (z-score)” value [4] was -0.209, the “glycan array binding signal (z-score)” value [5] was -0.288 and the “glycan array binding signal (z-score)” value [6] was -0.297. For the same binder, the “glycan array binding signal (z-score)” value [7] was -0.287, the “glycan array binding signal (z-score)” value (Fuc(a1-3)GlcNAc) was -0.292 and the “glycan array binding signal (z-score)” value [8] was -0.313. The “glycan array binding signal (z-score)” value [9] was -0.271, the “glycan array binding signal (z-score)” value [10] was -0.23 and the “glycan array binding signal (z-score)” value (Gal(b1-3)GalNAc(b1-3)Gal) was -0.272. The “glycan array binding signal (z-score)” value [11] was -0.174, the “glycan array binding signal (z-score)” value [12] was -0.273 and the “glycan array binding signal (z-score)” value [13] was -0.344. For the same binder, the “glycan array binding signal (z-score)” value [14] was -0.273, the “glycan array binding signal (z-score)” value [15] was -0.297 and the “glycan array binding signal (z-score)” value [16] was -0.25. For the same binder, the “glycan array binding signal (z-score)” value [17] was -0.261, the “glycan array binding signal (z-score)” value [18] was -0.243 and the “glycan array binding signal (z-score)” value [19] was -0.286. For the same binder, the “glycan array binding signal (z-score)” value (Gal6S(b1-3)GlcNAc6S) was -0.286, the “glycan array binding signal (z-score)” value [20] was 3.88 and the “glycan array binding signal (z-score)” value [21] was 0.675. The “glycan array binding signal (z-score)” value (GlcNAc(b1-3)Gal) was 1.09, the “glycan array binding signal (z-score)” value [22] was 4.64 and the “glycan array binding signal (z-score)” value [23] was 4.49. The “glycan array binding signal (z-score)” value [24] was 3.9.
